Drawing on PubChem BioAssay (EPA / NIEHS), this text covers outcome and AC50 for 5 compounds.

Results filed as inconclusive are left out. The source made the active and inactive calls. How the source made its calls, unless noted: active means hit-call score of the fitted dose curve at least 0.9, where 1 is the maximum; inconclusive means response in the unintended direction; inactive means score below 0.9.

Assay [1] in a line: ATG_TAL_CIS: Attagene CIS-FACTORIAL HepG2 Assay for human TAL Basal Promoter (AID 2282966; active means hit-call score of the fitted dose curve at least 0.9, where 1 is the maximum; inactive means score below 0.9;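 further: background control endpoint measuring basal TAL promoter reporter mRNA not a specific factor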). The following applies: HepG2 Attagene cis-factorial TAL promoter reporter; actives raise or lower the signal. In a few lines: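 HepG2, transient MRTU transfection, 24 h compound exposure; RNA → oligo(dT) RT → PCR → 6-FAM primer extension → HpaI digest → CE fluorescence. Bidirectional curve fit vs DMSO. Background-control readout.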

A short description of assay [2]: ATG_TGFb_CIS: Attagene CIS-FACTORIAL HepG2 Assay for human Transforming Growth Factor (TGF) (AID 2282967; active means hit-call score of the fitted dose curve at least 0.9, where 1 is the maximum; inactive means score below 0.9). The following applies: HepG2 Attagene CIS TGFb reporter, mRNA transcription; actives raise or lower the signal. The essentials:
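Endogenous TGFB1-linked transcription factor activity read as reporter mRNA via RT-PCR and capillary electrophoresis, 24 h after dosing transiently transfected HepG2 cells. Gain or loss of signal fitted relative to DMSO.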

The nature of assay [3]: ATG_VDRE_CIS: Attagene CIS-FACTORIAL HepG2 Assay for human Vitamin D Receptor Element (VDRE) (AID 2282968; active means hit-call score of the fitted dose curve at least 0.9, where 1 is the maximum; inactive means score below 0.9). The following applies: HepG2 VDRE cis-reporter transcription, actives raise or lower the signal. The essentials:
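Readout is VDRE-driven reporter mRNA reflecting endogenous factor activity in human HepG2 cells, sampled 24 h post-dose. Quantification used labelled RT-PCR products separated by capillary electrophoresis; bidirectional analysis relative to DMSO.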

The target of assay [4] is Nuclear receptor subfamily 1 group I member 3 (Homo sapiens) (UniProt Q14994). Nature of the assay: ATG_CAR_TRANS: Attagene TRANS-FACTORIAL HepG2 Assay for human Constitutive Androstane Receptor (CAR) (AID 2282969).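 Further: activators raise reporter mRNA above DMSO so AC50 marks induction.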 The following applies: HepG2 Attagene TRANS-FACTORIAL CAR reporter. The essentials:
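Signal is reporter mRNA induction relative to DMSO, measured 24 h after dosing by RT-PCR with fluorescent primer extension and capillary electrophoresis. Human HepG2 liver cells carried transiently transfected chimeric NR-Gal4/GAL4-UAS reporter constructs.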

The target of assay [5] is Steroid hormone receptor ERR1 (Homo sapiens) (UniProt P11474). The assay can be described thus: ATG_ERRa_TRANS: Attagene TRANS-FACTORIAL HepG2 Assay for human Estrogen-Related Receptor alpha (ERRa) (AID 2282971). The following applies: HepG2 Attagene TRANS reporter, ERRa transactivation. In a few lines:
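Transfected HepG2, 24 h dosing, ERRa-Gal4 chimera driving GAL4-UAS reporter. Readout: reporter mRNA via RT-PCR plus capillary electrophoresis (fluorescence). Positive direction vs DMSO control.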

Assay [6] deals with X-box-binding protein 1 (Homo sapiens) (UniProt P17861). Nature of the assay: ATG_Xbp1_CIS: Attagene CIS-FACTORIAL HepG2 Assay for human X-box Binding Protein 1 (XBP1) (AID 2282972; active means hit-call score of the fitted dose curve at least 0.9, where 1 is the maximum; inactive means score below 0.9). The following applies: HepG2 XBP1 cis-element reporter, Attagene multiplex; actives raise or lower the signal. The essentials:
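Reporter transcripts were quantified by RT-PCR with fluorescent primer extension and capillary electrophoresis after 24 h chemical exposure. Cells: transiently transfected HepG2 carrying cis-regulated reporter constructs; data fitted bidirectionally relative to DMSO.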

The target in assay [7] is Estrogen-related receptor gamma (Homo sapiens) (UniProt P62508). Nature of the assay: ATG_ERRg_TRANS: Attagene TRANS-FACTORIAL HepG2 Assay for human Estrogen-Related Receptor gamma (ERRg) (AID 2282977).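 Further: hits increase reporter signal over DMSO so potencies reflect activators.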 The following applies: HepG2 Attagene TRANS reporter, ERRg transactivation. The essentials:
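Exogenous NR-Gal4 chimera activity measured as reporter transcript induction after 24 h in transiently transfected HepG2 cells. RNA reverse-transcribed, PCR-amplified, 6-FAM-labelled and resolved by capillary electrophoresis; increase over DMSO baseline.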

The target of assay [8] is Glucocorticoid receptor (Homo sapiens) (UniProt P04150). Nature of the assay: ATG_GR_TRANS: Attagene TRANS-FACTORIAL HepG2 Assay for human Glucocorticoid Receptor (GR) (AID 2282978).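 Further: activators score as hits since higher reporter transcript over DMSO is fitted.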 The following applies: HepG2 Attagene TRANS GR reporter, mRNA transcription. In a few lines:
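HepG2 cells transiently transfected with GAL4-UAS reporter units and exogenous GR-Gal4 chimera, dosed 24 h. Reporter mRNA by RT-PCR, FAM labeling, HpaI digest and capillary electrophoresis; gain-of-signal fit versus DMSO.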

In assay [9] the target is Bile acid receptor (Homo sapiens) (UniProt Q96RI1). The assay can be described thus: ATG_FXR_TRANS: Attagene TRANS-FACTORIAL HepG2 Assay for Farnesoid X Receptor (FXR) (AID 2282979).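 Further: hits raise reporter mRNA above DMSO so AC50 marks FXR activation.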 The following applies: HepG2 Attagene TRANS FXR-GAL4 reporter transcription. The essentials:
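Read-out: fluorescent reporter transcripts quantified by capillary electrophoresis after RT-PCR of total RNA. Source cells were HepG2 transiently carrying chimeric NR-GAL4 plus GAL4-UAS reporter units, dosed 24 h. Activity fitted upward relative to DMSO baseline.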

The target of assay [10] is Oxysterols receptor LXR-alpha (Homo sapiens) (UniProt Q13133). Nature of the assay: ATG_LXRa_TRANS: Attagene TRANS-FACTORIAL HepG2 Assay for human Liver X Receptor alpha (LXRa) (AID 2282980). The following applies: HepG2 Attagene TRANS reporter, LXRa transactivation. The essentials: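 Read-out: reporter transcript levels by RT-PCR plus capillary electrophoresis, fluorescence intensity. Transiently transfected HepG2, exogenous NR-GAL4 chimera, GAL4-UAS reporters; 24 h compound exposure. Activity = increase over DMSO negative control.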

Assay [11] deals with Oxysterols receptor LXR-beta (Homo sapiens) (UniProt P55055). Nature of the assay: ATG_LXRb_TRANS: Attagene TRANS-FACTORIAL HepG2 Assay for human Liver X Receptor beta (LXRb) (AID 2282981). The following applies: HepG2 Attagene TRANS GAL4-LXRb reporter, mRNA. In a few lines: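 After 24 h chemical treatment of transfected HepG2 cells carrying exogenous NR-Gal4 chimeras, reporter mRNA was quantified by fluorescent RT-PCR and capillary electrophoresis; activity taken as increase over DMSO controls.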

Assay [12] is described as follows: ATG_M_06_TRANS: Attagene TRANS-FACTORIAL HepG2 Assay for M06 Transcription Factor (Internal Marker) (AID 2282983). The following applies: HepG2 Attagene TRANS M06 internal marker reporter. The essentials: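 Read-out: fluorescent reporter cDNA fragments resolved by capillary electrophoresis after RT-PCR and HpaI cut. Source cells were HepG2 carrying transfected multi-reporter GAL4 constructs, dosed 24 h. Increase over DMSO control analysed.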

A short description of assay [13]: ATG_M_32_TRANS: Attagene TRANS-FACTORIAL HepG2 Assay for M32 Transcription Factor (Internal Marker) (AID 2282984).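 Further: transcript level of a background control reporter unit measured by RT-PCR and capillary electrophoresis.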 The following applies: HepG2 Attagene TRANS M32 internal marker reporter. In a few lines: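 Internal background reporter in transfected HepG2: after 24 h chemical exposure, RNA reverse-transcribed, reporter cDNA amplified, fluorescently labelled and HpaI-cut, then sized by capillary electrophoresis. Gain of signal fitted against DMSO control.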

In assay [14] the target is Nuclear receptor subfamily 4 group A member 2 (Homo sapiens) (UniProt P43354). The assay can be described thus: ATG_NURR1_TRANS: Attagene TRANS-FACTORIAL HepG2 Assay for human Nuclear Receptor Related Protein 1 (NURR1) (AID 2282985). The following applies: HepG2 Attagene TRANS reporter, mRNA readout. The essentials:
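Reporter transcript induction, measured by RT-PCR with fluorescent labelling, HpaI digestion and capillary electrophoresis, after 24 hr dosing of human HepG2 cells transiently expressing an exogenous NR-Gal4 fusion with GAL4-UAS-driven reporters; DMSO as baseline.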

The target of assay [15] is Transcriptional activator Myb (Homo sapiens) (UniProt P10242). The assay can be described thus: ATG_Myb_CIS: Attagene CIS-FACTORIAL HepG2 Assay for human Myeloblastosis (Myb) Proto-Oncogene Transcription Factor (AID 2282986; active means hit-call score of the fitted dose curve at least 0.9, where 1 is the maximum; inactive means score below 0.9). The following applies: HepG2 Attagene CIS-FACTORIAL Myb reporter transcription; actives raise or lower the signal. In a few lines:
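Transiently transfected HepG2 cells carrying a multiplexed cis-promoter reporter set report endogenous Myb activity after 24 h compound exposure. Reporter mRNA is read by RT-PCR with capillary electrophoresis of fluorescent products, fitted bidirectionally against DMSO.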

The target in assay [16] is Nuclear respiratory factor 1 (Homo sapiens) (UniProt Q16656). Nature of the assay: ATG_NRF1_CIS: Attagene CIS-FACTORIAL HepG2 Assay for human Nuclear Respiratory Factor 1 (NRF1) Orphan Gene (AID 2282987; active means hit-call score of the fitted dose curve at least 0.9, where 1 is the maximum; inactive means score below 0.9). The following applies: HepG2 NRF1 cis-element reporter, Attagene multiplex; actives raise or lower the signal. The essentials:
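HepG2 cells transiently transfected with multiple cis-regulated reporter units, exposed 24 h. Reporter mRNAs measured by RT-PCR, fluorescent labelling, HpaI digestion and capillary electrophoresis; bidirectional fitting against DMSO.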

Assay [17] can be described thus: ATG_NFI_CIS: Attagene CIS-FACTORIAL HepG2 Assay for human Nuclear Factor I (NFI) (AID 2282989; active means hit-call score of the fitted dose curve at least 0.9, where 1 is the maximum; inactive means score below 0.9). The following applies: HepG2 cis-regulatory reporter, NFI response element transcription; actives raise or lower the signal. The essentials: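 Reporter transcripts were measured by RT-PCR with fluorescent primer extension and capillary electrophoresis 24 h post-treatment. HepG2 cells carried transiently transfected cis-regulated reporter constructs reporting endogenous factor activity; gain or loss fitted against DMSO baseline.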

Assay [18] in a line: ATG_M_19_TRANS: Attagene TRANS-FACTORIAL HepG2 Assay for M19 Transcription Factor (Internal Marker) (AID 2282974). The following applies: HepG2 Attagene TRANS-FACTORIAL M19 internal marker reporter. In a few lines: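 HepG2 transiently transfected with GAL4-UAS multiplex reporter constructs, exposed 24 h; reporter RNA quantified by RT-PCR, 6-FAM labeling, HpaI digestion and capillary electrophoresis; internal background marker fitted upward versus DMSO.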

For assay [19], the target named is Hepatocyte nuclear factor 4-alpha (Homo sapiens) (UniProt P41235). The assay can be described thus: ATG_HNF4a_TRANS: Attagene TRANS-FACTORIAL HepG2 Assay for human Hepatocyte Nuclear Factor 4 alpha (HNF4a) (AID 2282982). The following applies: HepG2 HNF4a transactivation reporter, mRNA readout. The essentials:
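Activity of an exogenous HNF4a–Gal4 fusion scored as induced GAL4-UAS reporter transcripts after 24 h chemical exposure of transfected human HepG2 cells. Read-out via RT-PCR with 6-FAM labelling and capillary electrophoresis; rise over DMSO baseline.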

Chain of Steroid hormone receptor ERR1 (Homo sapiens) (P11474 whole entry, looked up, the tested form may be a part): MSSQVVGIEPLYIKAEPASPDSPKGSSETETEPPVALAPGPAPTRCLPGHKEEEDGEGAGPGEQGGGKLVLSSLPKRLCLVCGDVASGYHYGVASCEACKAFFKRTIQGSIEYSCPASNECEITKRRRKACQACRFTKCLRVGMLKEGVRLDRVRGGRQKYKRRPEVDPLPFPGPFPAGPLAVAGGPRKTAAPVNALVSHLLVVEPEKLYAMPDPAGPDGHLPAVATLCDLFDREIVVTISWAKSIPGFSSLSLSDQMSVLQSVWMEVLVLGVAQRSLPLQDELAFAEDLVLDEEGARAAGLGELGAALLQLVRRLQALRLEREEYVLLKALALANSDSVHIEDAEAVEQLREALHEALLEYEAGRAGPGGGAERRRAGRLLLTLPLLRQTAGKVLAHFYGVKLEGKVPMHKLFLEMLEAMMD
Chain of Nuclear receptor subfamily 4 group A member 2 (Homo sapiens) (P43354 whole entry, looked up, the tested form may be a part): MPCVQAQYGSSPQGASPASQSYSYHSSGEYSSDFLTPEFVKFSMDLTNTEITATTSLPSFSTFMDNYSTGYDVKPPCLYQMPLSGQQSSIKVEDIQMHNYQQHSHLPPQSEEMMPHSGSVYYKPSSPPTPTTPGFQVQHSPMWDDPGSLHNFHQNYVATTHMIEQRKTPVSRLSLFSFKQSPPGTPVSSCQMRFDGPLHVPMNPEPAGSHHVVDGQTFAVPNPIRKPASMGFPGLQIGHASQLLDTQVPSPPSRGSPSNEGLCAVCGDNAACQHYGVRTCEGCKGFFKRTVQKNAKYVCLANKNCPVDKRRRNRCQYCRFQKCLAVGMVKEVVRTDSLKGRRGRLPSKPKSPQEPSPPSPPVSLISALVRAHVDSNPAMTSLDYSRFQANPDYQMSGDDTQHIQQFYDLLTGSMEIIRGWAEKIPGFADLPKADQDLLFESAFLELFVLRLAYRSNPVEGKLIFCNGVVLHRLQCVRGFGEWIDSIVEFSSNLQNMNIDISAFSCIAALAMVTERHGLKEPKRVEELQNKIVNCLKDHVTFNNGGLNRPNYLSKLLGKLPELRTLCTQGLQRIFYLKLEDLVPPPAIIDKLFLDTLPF
Chain of Nuclear respiratory factor 1 (Homo sapiens) (Q16656 whole entry, looked up): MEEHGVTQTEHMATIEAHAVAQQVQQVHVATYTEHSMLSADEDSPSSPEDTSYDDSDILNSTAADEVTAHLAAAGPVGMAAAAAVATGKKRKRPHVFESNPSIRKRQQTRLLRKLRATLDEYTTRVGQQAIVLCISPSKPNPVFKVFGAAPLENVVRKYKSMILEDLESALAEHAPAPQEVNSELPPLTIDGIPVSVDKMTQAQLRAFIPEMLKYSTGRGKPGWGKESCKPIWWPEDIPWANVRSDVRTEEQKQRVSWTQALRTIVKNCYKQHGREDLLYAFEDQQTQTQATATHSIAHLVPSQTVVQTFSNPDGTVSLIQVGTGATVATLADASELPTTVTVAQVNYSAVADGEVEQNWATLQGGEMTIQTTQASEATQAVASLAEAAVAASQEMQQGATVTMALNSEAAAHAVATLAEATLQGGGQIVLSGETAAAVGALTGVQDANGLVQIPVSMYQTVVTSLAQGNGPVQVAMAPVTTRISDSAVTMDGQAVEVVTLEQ
Chain of Estrogen-related receptor gamma (Homo sapiens) (P62508 whole entry, looked up, the tested form may be a part): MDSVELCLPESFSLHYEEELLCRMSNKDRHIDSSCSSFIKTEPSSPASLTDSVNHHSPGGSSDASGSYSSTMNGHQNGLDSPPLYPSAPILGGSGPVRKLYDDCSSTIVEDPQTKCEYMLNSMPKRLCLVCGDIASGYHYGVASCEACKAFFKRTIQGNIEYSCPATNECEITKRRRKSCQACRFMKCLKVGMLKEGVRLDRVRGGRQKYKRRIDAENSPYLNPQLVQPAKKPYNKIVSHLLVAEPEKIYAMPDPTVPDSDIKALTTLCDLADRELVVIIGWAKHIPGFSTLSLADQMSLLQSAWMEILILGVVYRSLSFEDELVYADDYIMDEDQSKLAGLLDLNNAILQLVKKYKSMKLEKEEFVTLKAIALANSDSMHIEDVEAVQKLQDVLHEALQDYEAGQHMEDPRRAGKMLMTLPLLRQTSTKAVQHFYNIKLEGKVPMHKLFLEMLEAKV
Chain of Transcriptional activator Myb (Homo sapiens) (P10242 whole entry, looked up): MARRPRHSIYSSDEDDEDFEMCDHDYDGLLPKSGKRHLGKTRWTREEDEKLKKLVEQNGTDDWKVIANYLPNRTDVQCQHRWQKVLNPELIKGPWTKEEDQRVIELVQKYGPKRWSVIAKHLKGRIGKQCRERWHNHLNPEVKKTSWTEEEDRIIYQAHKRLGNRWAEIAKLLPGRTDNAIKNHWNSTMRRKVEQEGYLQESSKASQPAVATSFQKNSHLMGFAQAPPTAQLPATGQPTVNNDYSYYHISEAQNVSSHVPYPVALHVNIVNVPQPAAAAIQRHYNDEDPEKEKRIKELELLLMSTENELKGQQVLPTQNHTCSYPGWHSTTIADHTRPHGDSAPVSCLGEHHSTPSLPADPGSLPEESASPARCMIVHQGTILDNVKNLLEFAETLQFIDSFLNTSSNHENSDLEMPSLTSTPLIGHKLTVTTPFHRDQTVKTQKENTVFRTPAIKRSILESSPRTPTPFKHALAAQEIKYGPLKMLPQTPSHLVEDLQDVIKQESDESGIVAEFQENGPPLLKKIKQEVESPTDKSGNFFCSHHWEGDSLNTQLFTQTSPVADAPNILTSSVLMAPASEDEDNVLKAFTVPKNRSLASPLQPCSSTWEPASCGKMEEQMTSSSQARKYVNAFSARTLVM
Chain of Nuclear receptor subfamily 1 group I member 3 (Homo sapiens) (Q14994 whole entry, looked up, the tested form may be a part): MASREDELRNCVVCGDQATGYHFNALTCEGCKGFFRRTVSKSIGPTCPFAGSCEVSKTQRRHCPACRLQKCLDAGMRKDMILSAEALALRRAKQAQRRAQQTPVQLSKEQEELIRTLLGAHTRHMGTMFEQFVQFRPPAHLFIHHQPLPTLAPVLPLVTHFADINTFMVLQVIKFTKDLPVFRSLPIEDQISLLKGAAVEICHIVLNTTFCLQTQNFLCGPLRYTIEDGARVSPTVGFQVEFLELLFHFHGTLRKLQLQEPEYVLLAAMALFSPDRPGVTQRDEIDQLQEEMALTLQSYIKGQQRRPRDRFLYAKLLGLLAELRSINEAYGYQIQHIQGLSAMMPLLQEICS
Chain of Glucocorticoid receptor (Homo sapiens) (P04150 whole entry, looked up, the tested form may be a part): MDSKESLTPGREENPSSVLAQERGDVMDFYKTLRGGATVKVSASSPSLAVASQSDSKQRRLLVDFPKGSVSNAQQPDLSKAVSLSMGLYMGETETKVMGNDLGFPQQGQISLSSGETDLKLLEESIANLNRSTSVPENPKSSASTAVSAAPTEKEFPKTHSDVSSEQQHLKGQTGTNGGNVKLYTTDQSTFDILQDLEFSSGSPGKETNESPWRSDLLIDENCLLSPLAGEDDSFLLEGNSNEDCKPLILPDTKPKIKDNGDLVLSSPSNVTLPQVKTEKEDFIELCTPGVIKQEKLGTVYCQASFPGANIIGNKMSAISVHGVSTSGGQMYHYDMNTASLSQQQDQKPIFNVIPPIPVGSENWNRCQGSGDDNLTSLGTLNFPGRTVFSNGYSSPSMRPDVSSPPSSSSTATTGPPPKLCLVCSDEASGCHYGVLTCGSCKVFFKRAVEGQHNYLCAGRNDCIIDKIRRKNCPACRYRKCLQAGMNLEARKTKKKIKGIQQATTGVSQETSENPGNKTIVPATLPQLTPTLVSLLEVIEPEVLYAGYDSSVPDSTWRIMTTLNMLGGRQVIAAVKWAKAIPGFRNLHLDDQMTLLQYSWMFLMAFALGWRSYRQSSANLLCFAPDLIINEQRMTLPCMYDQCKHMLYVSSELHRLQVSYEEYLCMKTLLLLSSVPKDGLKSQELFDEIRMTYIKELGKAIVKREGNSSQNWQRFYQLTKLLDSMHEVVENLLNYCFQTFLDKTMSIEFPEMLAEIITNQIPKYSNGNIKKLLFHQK
Chain of Bile acid receptor (Homo sapiens) (Q96RI1 whole entry, looked up, the tested form may be a part): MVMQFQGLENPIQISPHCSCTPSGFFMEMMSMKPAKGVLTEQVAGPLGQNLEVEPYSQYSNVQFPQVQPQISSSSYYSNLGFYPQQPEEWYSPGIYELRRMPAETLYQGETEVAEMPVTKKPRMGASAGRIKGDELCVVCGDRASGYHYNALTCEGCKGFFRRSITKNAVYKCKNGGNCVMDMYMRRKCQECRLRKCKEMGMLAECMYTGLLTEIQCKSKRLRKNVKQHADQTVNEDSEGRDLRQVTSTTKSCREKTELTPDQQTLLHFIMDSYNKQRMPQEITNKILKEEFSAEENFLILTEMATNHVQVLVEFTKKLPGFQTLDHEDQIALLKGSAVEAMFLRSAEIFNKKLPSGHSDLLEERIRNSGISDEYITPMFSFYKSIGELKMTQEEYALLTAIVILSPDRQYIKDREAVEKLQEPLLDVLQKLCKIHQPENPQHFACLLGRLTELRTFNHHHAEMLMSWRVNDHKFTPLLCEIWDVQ
Chain of X-box-binding protein 1 (Homo sapiens) (P17861 whole entry, looked up): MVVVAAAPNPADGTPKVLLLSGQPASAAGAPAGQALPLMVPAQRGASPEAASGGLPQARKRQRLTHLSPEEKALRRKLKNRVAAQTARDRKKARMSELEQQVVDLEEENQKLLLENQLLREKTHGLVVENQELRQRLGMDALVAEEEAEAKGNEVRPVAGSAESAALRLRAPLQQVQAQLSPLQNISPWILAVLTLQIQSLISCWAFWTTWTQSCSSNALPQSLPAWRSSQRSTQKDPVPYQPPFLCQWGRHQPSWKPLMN
Chain of Oxysterols receptor LXR-alpha (Homo sapiens) (Q13133 whole entry, looked up, the tested form may be a part): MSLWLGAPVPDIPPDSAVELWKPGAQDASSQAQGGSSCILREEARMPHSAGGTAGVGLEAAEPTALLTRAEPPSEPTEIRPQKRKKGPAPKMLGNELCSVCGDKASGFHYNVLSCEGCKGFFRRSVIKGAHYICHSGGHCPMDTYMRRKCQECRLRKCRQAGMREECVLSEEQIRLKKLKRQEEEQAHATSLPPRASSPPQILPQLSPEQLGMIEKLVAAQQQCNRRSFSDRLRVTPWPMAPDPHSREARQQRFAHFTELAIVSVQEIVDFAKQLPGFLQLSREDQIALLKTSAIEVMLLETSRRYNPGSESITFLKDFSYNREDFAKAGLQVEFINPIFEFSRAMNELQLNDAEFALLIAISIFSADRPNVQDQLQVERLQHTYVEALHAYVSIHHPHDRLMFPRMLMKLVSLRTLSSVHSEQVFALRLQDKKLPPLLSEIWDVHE

For the compound `CCCCCCC(O)CCCCCCCCCCC(=O)O` (stereo not drawn), the outcome in assay [1], in assay [2], in assay [3], in assay [4], in [5] and in assay [6] was inactive. The compound was called inactive in assay [7], in [8], in assay [9], in [10], in assay [11] and in [12]. Moreover, the compound was called inactive in assay [13], in [14], in [15] and in assay [16].

For `COc1ccccc1[N+](=O)[O-]`, the compound was called inactive in assay [1], in [2], in assay [3], in [4], in assay [5] and in assay [6]. In addition, the result in assay [7], in [9], in assay [12], in assay [15], in assay [16] and in assay [17] was inactive.

Consider `CC(C)C(OC(=O)c1ccccc1)C(C)(C)COC(=O)c1ccccc1` (stereo not drawn), for which the outcome in assay [1], in assay [2], in assay [4], in assay [6], in assay [18] and in [14] was inactive. The compound was called inactive in [15], in assay [16] and in assay [17]. Besides, the values for the half-maximal activity concentration (AC50) in [3] and in assay [9] were 1.52 µM (active) and 20 µM (active), respectively.

As for `CCOCCOCCOCC`, the call in [1], in assay [2], in assay [3], in assay [4], in assay [6] and in [18] was inactive. Further, the result in assay [8], in [10], in assay [19], in assay [13], in [14] and in assay [15] was inactive. Further, the compound was called inactive in assay [16] and in assay [17].

Turning to `Oc1c(Cl)cc(Cl)c(Cl)c1Cc1c(O)c(Cl)cc(Cl)c1Cl`, the outcome in assay [1], in assay [2], in assay [4], in [5], in assay [18] and in assay [7] was inactive. Besides, the result in [8], in assay [11], in [19], in assay [15], in assay [16] and in assay [17] was inactive. For the same compound, the AC50 (commonly the midpoint of the concentration-response curve, whichever way the signal moves) in assay [3] was 1.97 µM (active); in [9] it was 17.6 µM (active); in assay [14], 11.1 µM (active).
